Records with an inconclusive call do not appear. Calls of active or inactive are those of the source. Calls follow the shape of the dose curve; as a rule, active = well fitted inhibition curve with a large enough effect; inconclusive = small, poorly fitted or top-dose-only effect; inactive = flat fitted curve, though single readings scatter.

The record followed here is PubChem BioAssay (NCATS).
% is scaled to controls: 0 for no effect and ±100 for the full control effect; potency is read from the fitted curve at half-maximal effect.

The subject of the test is HEK293. The test can be described thus: Cytotoxic Profiling of Annotated Libraries Using Quantitative High-Throughput Screening (AID 1296008). Also: nearly all actives have a fitted effect of over 60% in size. Conditions: Five cell lines viability, CellTiter-Glo ATP luminescence, 48-72 h; max response: stronger effect = lower value. Put shortly: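 Cells exposed to compounds for 48 or 72 hr at 37 degrees Celsius. Viability read as ATP-coupled luminescence with CellTiter-Glo after 10 min at room temperature.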
Turning to `Cc1nc(NC(=O)N2CCCC2C(N)=O)sc1-c1ccnc(C(C)(C)C(F)(F)F)c1` (stereo not given), the Potency is 10.3 µM (active). Regarding `COc1ccc(-c2ccc3c(N4CCOCC4C)nc(N4CCOCC4C)nc3n2)cc1CO` (stereo not given), the Potency is 0.146 µM (active). Still for that read-out and setting: then `COc1cc2c(cc1NS(=O)(=O)c1ccc(Br)cc1C)n(C)c(=O)n2C`, with 1.46 µM (active); and `CCn1c(-c2nonc2N)nc2c(C#CC(C)(C)O)ncc(OCC3CCCNC3)c21` (stereo not given), with 0.82 µM (active). The same measure, in the same setting: then `CCn1c(-c2nonc2N)nc2c(C#CCO)ncc(OCCCN)c21`, with 7.31 µM (active). For `C/C(=N\N=C(N)N)c1cc(NC(=O)CCCCCCCCC(=O)Nc2cc(/C(C)=N/N=C(N)N)cc(/C(C)=N/N=C(N)N)c2)cc(/C(C)=N/N=C(N)N)c1`, the Potency is 7.31 µM (active).

In the case of `COc1cc2c(Nc3cc(F)c(Cl)c(Cl)c3)ncnc2cc1OCC1CCCN(C)CCC1`, the Potency was 8.2 µM (active).

For the compound `Cc1cc2c(c(=O)o1)C=C1CC[C@H]([C@H](C)Cn3cnc(=N)c4[nH]cnc43)C[C@@H]1O2`, the Potency is 8.2 µM (active).

For the compound `c1cc(NCCc2c[nH]c3ccccc23)cc(Nc2ccncc2)c1`, the max response was -111% (inactive). For the compound `C=C[C@@]1(C)C=C2C(=O)C(O)=C3[C@](C)(C(=O)O)CC[C@@H]4C[C@]34[C@]2(O)C(=O)C1`, the Potency is 1.8 µM (active).

In the case of `CC(=O)N1CCN(CCOc2ccc(C3CCN(C4=Nn5c(nnc5C(F)(F)F)CC4)CC3)cc2)CC1`, the Potency was 9.2 µM (active). On the same count and under the same terms, for `CCc1ccccc1OC[C@@H](O)CN[C@H]1CCCc2ccccc21` the value was 23.1 µM (active); for `COC(=O)N1CC2(CC2)C[C@H](C(=O)NO)[C@H]1C(=O)N1CCN(c2ccccc2)CC1`, 23.4 µM (active); for `COc1ccc(CCc2nc3c(C)c(-c4c(C)noc4C)c(C)cc3n2CCN2CCOCC2)cc1`, 23.1 µM (active). As to `CO[C@H]1C[C@@H]2CC[C@@H](C)[C@@](O)(O2)C(=O)C(=O)N2CCCC[C@H]2C(=O)O[C@H]([C@@H](C)C[C@@H]2CC[C@@H](O)[C@H](OC)C2)CC(=O)[C@H](C)/C=C(\C)[C@@H](O)[C@@H](OC)C(=O)[C@H](C)C[C@H](C)/C=C/C=C/C=C/1C`, the Potency was 0.0073 µM (active). The same measure, in the same setting: then `COc1cc(OC)c(NC(=O)c2ccc(Cc3cc4c(cc3C)C(C)(C)CCC4(C)C)o2)c(OC)c1`, with 20.6 µM (active); and `Cc1nc2ccc(-n3ncc(C(=O)c4cc5ccccc5[nH]4)c3N)cc2[nH]1`, with 5.8 µM (active).

In the case of `COc1cccc(-c2cn(-c3ccc(CCN4CCC(O)CC4)cc3)c3ncnc(N)c23)c1`, the Potency is 8.2 µM (active). Same read-out and setting: for `O=C(Nc1ccc(CN2CCOCC2)cc1)c1ccc(-c2cccc(Cl)c2)o1` the value was 9.2 µM (active). As for `CN(C)CC1CCn2c(c(C3=C(c4cn(C)c5ccccc45)C(=O)NC3=O)c3ccccc32)C1` (stereo not given), the Potency is 8.2 µM (active). In the case of `NC(=O)c1cnc(N[C@@H]2CCCC[C@@H]2N)nc1Nc1cccc(-n2nccn2)c1`, the Potency is 11.7 µM (active). `CC(=O)NC(C(=O)O[C@H]1CCC(C)(C)[C@@H]2CC=C3C(=O)OCC3(O)[C@@]12C)C(C)C` (stereo not given in full): the max response was -20.5% (inactive). `Nc1nc(Cl)nc2c1ncn2C1OC(CO)C(O)C1F` (stereo not given): the Potency was 2.06 µM (active).

Regarding `Cc1cc(NC(=O)c2cccc(NC(=O)/C=C/CN(C)C)c2)ccc1Nc1nccc(-c2cccnc2)n1`, the Potency is 9.2 µM (active). Still for that read-out and setting: for `C=C1C(=O)O[C@@H]2/C=C(\CO)CC/C=C(/C=O)C[C@@H](O)[C@@H]12` the value was 8.2 µM (active). Turning to `CNC1CN(c2ccc3c(=O)c(C(=O)O)cn(-c4nccs4)c3n2)CC1OC` (stereo not given), the Potency is 1.06 µM (active). The same measure, in the same setting: then `O=C(CN1C2=NCCN2c2ccccc21)c1ccc(-c2ccccc2)cc1`, with 18.4 µM (active). In the case of `O=C(Nc1ccccc1)N1CCC(Cc2cnc3ccccc3c2)CC1`, the max response was -99.9% (inactive). As to `CC(=O)C1(C)CCC2C3C=C(C)C4=CC(=O)CCC4(C)C3CCC21C` (stereo not given), the Potency is 10.3 µM (active). With `Cc1cc(-c2cnc(N)c3c(-c4ccc5scnc5c4)csc23)n(C)n1`, the Potency was 8.2 µM (active). For `CC1CCCC(O)CCC/C=C/c2cc(OS(=O)(=O)O)cc(O)c2C(=O)O1` (stereo not given), the max response was -20.5% (inactive). As to `COc1cc(/C=C2\CCCN([C@@H](C)c3ccc(F)cc3)C2=O)ccc1-n1cnc(C)c1`, the Potency is 13 µM (active).

Take `CC(C)S(=O)(=O)NC[C@@H]1CC(c2ccc(N3CCCC3)c(F)c2)=NO1`: the Potency was 14.6 µM (active). With `C#Cc1cccc(Nc2nc3cc(C(=O)O)ccc3c3cncnc23)c1`, the Potency is 16.4 µM (active). For the compound `O=C(Nc1ccc(C(O)(C(F)(F)F)C(F)(F)F)cc1)c1ccc(C(F)(F)F)cc1`, the Potency is 10.3 µM (active). As for `OC(c1ccc(-c2ccc(CN3CCN(Cc4ccncc4)CC3)cc2)c(F)c1)(C(F)(F)F)C(F)(F)F`, the Potency was 5.17 µM (active). Still for that read-out and setting: then `NC(=O)c1cnc(N[C@@H]2CCCC[C@H]2N)nc1Nc1cccc(-n2nccn2)c1`, with 20.6 µM (active); and `COc1ccc(CN2CCN(C(=O)CCNC(=O)c3ccc(C(C)(C)C)cc3)CC2)cc1`, with 7.31 µM (active).

`COc1ccc2c(c1)C(C(=O)N(Cc1ccc(N(C)C)cc1)c1ccc(C(C)C)cc1)CCC2` (stereo not given): the Potency is 11.6 µM (active).

For `CCc1cnc(N2CCC(c3nc(COc4ccc(-n5cnnn5)cc4)cs3)CC2)nc1`, the Potency was 13 µM (active).
